Among the data in PubChem BioAssay (NCI) are growth values, retold here.

The panel holds about 83,000 compounds, 20% with a hit somewhere; the sample as a whole holds those more often.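 Plates (96-well) were seeded with cells, treated with compound at one concentration, and incubated for 48 hours before percent growth was determined.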 Values without a mark were called inactive. The source made the active and inactive calls. Rule for the calls: active = growth percent below 10; inactive = the rest.

Among the test systems are HCT-15 colon; HT29 colon; SNB-75 CNS; SNB-19 CNS; U251 CNS; PC-3 prostate; SK-MEL-5 melanoma; UACC-62 melanoma; LOX IMVI melanoma; SK-MEL-28 melanoma; SK-MEL-2 melanoma; EKVX NSCLC; SN12C renal; UO-31 renal; TK-10 renal; ACHN renal; CAKI-1 renal; A498 renal; CCRF-CEM leukemia; MOLT-4 leukemia.
Common to all, as to assay: NCI-60 one-dose screen, 48 h (100 = growth as untreated, 0 = no growth, -100 = all killed)
Conditions in all cases: 10 µM unless noted

With `Clc1ccc(CNc2c3ccccc3nc3ccccc23)cc1`, the growth was 23.3% in the assay on HCT-15 colon; 15% with HT29 colon; 68.4% in the assay on SNB-75 CNS; 43.1% in the assay on SNB-19 CNS; 46.2% in the assay on U251 CNS; 38.7% in the assay with PC-3 prostate. Also, the growth in the assay with SK-MEL-5 melanoma is 61.2%; in the assay on UACC-62 melanoma, 70.7%; in the assay on LOX IMVI melanoma it was 23%; in the assay with SK-MEL-28 melanoma, 80.3%; with SK-MEL-2 melanoma it was 72.4%; in the assay on EKVX NSCLC, 62.6%. The growth was 39.1% in the assay with SN12C renal; 27% in the assay with UO-31 renal; 49.7% with TK-10 renal; 22.8% in the assay with ACHN renal; 41.4% in the assay with CAKI-1 renal; 20.8% with A498 renal. The growth with CCRF-CEM leukemia is 30.2%; in the assay on MOLT-4 leukemia it was 4.63% (active).

With `Cc1noc(C)c1C(=O)OCc1coc2ccccc2c1=O`, the growth with HCT-15 colon is 52.5%; in the assay with HT29 colon, 66%; with SNB-75 CNS it was 81.6%; in the assay on SNB-19 CNS, 82.7%; in the assay with U251 CNS, 72.8%; in the assay with PC-3 prostate it was 70.1%. The growth in the assay on SK-MEL-5 melanoma is 80%; in the assay with UACC-62 melanoma it was 54.7%; in the assay with LOX IMVI melanoma, 70.8%; in the assay on SK-MEL-28 melanoma, 86.8%; in the assay with SK-MEL-2 melanoma, 81.4%; in the assay with EKVX NSCLC it was 86.9%. Further, the growth in the assay on SN12C renal was 65.4%; in the assay with UO-31 renal it was 48.7%; with TK-10 renal, 71.4%; in the assay on ACHN renal, 78.3%; in the assay on CAKI-1 renal it was 45.3%; with A498 renal, 104%. Further, the growth in the assay on CCRF-CEM leukemia was 24.2%; in the assay with MOLT-4 leukemia, 62.8%.

`COc1ccc2c3c([nH]c2c1)C(=O)c1nc(C)ccc1C3=O`: the growth in the assay on HCT-15 colon was 22.3%; in the assay with HT29 colon it was 74.9%; in the assay on SNB-75 CNS, -4.19% (active); in the assay with SNB-19 CNS it was 46.1%; with U251 CNS it was 45.6%; in the assay on PC-3 prostate it was 45.7%. Further, the growth was -95.1% (active) in the assay on SK-MEL-5 melanoma; -29.3% (active) in the assay on UACC-62 melanoma; 19.1% with LOX IMVI melanoma; 83.7% with SK-MEL-28 melanoma; 66.7% in the assay with SK-MEL-2 melanoma; 53.6% in the assay on EKVX NSCLC. For the same compound, the growth in the assay on SN12C renal is 38.4%; in the assay on UO-31 renal it was 39.6%; with TK-10 renal, 109%; with ACHN renal it was 35%; with CAKI-1 renal it was 51.8%; with A498 renal, 67.6%. Besides, the growth in the assay with CCRF-CEM leukemia was 53.2%; with MOLT-4 leukemia, 7.34% (active).

As to `N#C/C(=C\c1ccc(Br)cc1)n1nnc2ccc(F)cc21`, the growth was -18.2% (active) in the assay with HCT-15 colon; 3.64% (active) in the assay on HT29 colon; 0.279% (active) with SNB-75 CNS; 19.5% in the assay on SNB-19 CNS; 1.71% (active) in the assay on U251 CNS; 7.5% (active) in the assay with PC-3 prostate. Besides, the growth is 6.12% (active) with SK-MEL-5 melanoma; -54.7% (active) in the assay on UACC-62 melanoma; -63.7% (active) with LOX IMVI melanoma; -5.29% (active) in the assay with SK-MEL-28 melanoma; 13.8% with SK-MEL-2 melanoma; 49.9% in the assay on EKVX NSCLC. For the same compound, the growth with SN12C renal is -51.2% (active); in the assay on UO-31 renal, -36.4% (active); with TK-10 renal, -3.76% (active); in the assay on ACHN renal, -37.9% (active); in the assay on CAKI-1 renal, -4.59% (active); in the assay on A498 renal it was -15.6% (active). Further, the growth in the assay with CCRF-CEM leukemia is -10.2% (active); with MOLT-4 leukemia it was -20% (active).

For `CCCCC(=O)Nc1ncc(Cc2ccc(Cl)cc2)s1`, the growth is 40.3% in the assay with HCT-15 colon; 28.6% in the assay on HT29 colon; 46.5% in the assay on SNB-75 CNS; 77.2% in the assay with SNB-19 CNS; 65.6% in the assay with U251 CNS; 80.9% with PC-3 prostate. Also, the growth with SK-MEL-5 melanoma is 80.3%; in the assay on UACC-62 melanoma, 49.6%; in the assay with LOX IMVI melanoma it was 64.8%; in the assay with SK-MEL-28 melanoma, 74.2%; with SK-MEL-2 melanoma, 90.4%; in the assay with EKVX NSCLC, 72.2%. Besides, the growth is 74.6% in the assay on SN12C renal; 58.2% in the assay with UO-31 renal; 84.8% in the assay with TK-10 renal; 81.8% in the assay on ACHN renal; 42.3% in the assay on CAKI-1 renal; 70.6% in the assay on A498 renal. The growth is 76.4% in the assay on CCRF-CEM leukemia and 66.2% with MOLT-4 leukemia.

On to `Cc1ccc(S(=O)(=O)N2CCCC2CO)cc1` (stereo not given), for which the growth with HCT-15 colon was 95%; with HT29 colon, 88.5%; in the assay on SNB-75 CNS, 68.1%; with SNB-19 CNS it was 98.9%; with U251 CNS it was 98.1%; in the assay on PC-3 prostate, 75.6%. Further, the growth in the assay on SK-MEL-5 melanoma was 98.4%; in the assay with UACC-62 melanoma, 104%; in the assay on LOX IMVI melanoma, 86.3%; with SK-MEL-28 melanoma, 163%; with SK-MEL-2 melanoma, 96.3%; in the assay on EKVX NSCLC it was 101%. For the same compound, the growth in the assay on SN12C renal is 101%; in the assay on UO-31 renal, 94.2%; with TK-10 renal it was 101%; in the assay on ACHN renal, 89.3%; in the assay on CAKI-1 renal it was 85.6%; with A498 renal, 65.7%. Besides, the growth was 68.5% in the assay with CCRF-CEM leukemia and 98.8% in the assay with MOLT-4 leukemia.

On to `O=C(OCc1ccc2c(Cl)cc(Cl)c(O)c2n1)n1cncn1`, for which the growth in the assay with HCT-15 colon is 19.3%; in the assay on HT29 colon it was 72.6%; in the assay with SNB-75 CNS, 44.9%; in the assay on SNB-19 CNS, 30.5%; in the assay on U251 CNS, 16.3%; in the assay on PC-3 prostate it was 42.5%. The growth is 15.4% in the assay on SK-MEL-5 melanoma; -3.18% (active) in the assay on UACC-62 melanoma; 9.57% (active) in the assay on LOX IMVI melanoma; 35.5% with SK-MEL-28 melanoma; 36.6% in the assay with SK-MEL-2 melanoma; 26.4% in the assay on EKVX NSCLC. The growth is 37.2% in the assay on SN12C renal; 15.2% in the assay on UO-31 renal; 61.7% in the assay with TK-10 renal; 25.3% with ACHN renal; 13.6% with CAKI-1 renal; 64.9% in the assay with A498 renal. Besides, the results for the growth in the assay on CCRF-CEM leukemia and in the assay with MOLT-4 leukemia were 24.2% and 18.3%, respectively.
